# High-throughput results as filed in PubChem BioAssay.
# AmpC inh no detg – AmpC beta-lactamase inhibition without detergent. AID 485341. AmpC nitrocefin hydrolysis, absorbance 480 nm, 0.0001% Triton. P00811. hit rate 0.52% among 330,000. Potency, µM (top dose mostly 57.1 µM), inactives show top-dose activity change, negative = inhibition, hits mostly inhibitors;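 further: plate controls were no compound for no effect and no enzyme for full effect; nearly all actives have a fitted effect of over 20% in size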
#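 20 mM phosphate pH 7.0 + 0.01% (detergent screen) or 0.0001% Triton X-100; 5.3 nM AmpC reagent; cpd preinc 15 min RT; nitrocefin (800 uM stock) to start; A480 q20 s × 4 min; Activity was normalised to no-enzyme and no-compound control wells.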
# AmpC inh detg – AmpC beta-lactamase inhibition with detergent present. P00811. AmpC hydrolysis of nitrocefin, absorbance 480 nm, 0.01% Triton. Potency, µM (series often up to 114 µM), for the others: at the highest dose activity change, negative = inhibition, most hits filed as inhibitors. hit rate 0.041% among 370,000. AID 485294;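 further: 0% = no-compound wells and -100% = no-enzyme wells; nearly all actives have a fitted effect of over 25% in size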
#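 AmpC (5.3 nM in the dispensed reagent) in 20 mM phosphate pH 7.0 with 0.01% (detergent screen) or 0.0001% Triton X-100 was preincubated with compounds for 15 min at room temperature. Nitrocefin was then added from an 800 uM solution, and hydrolysis was followed at 480 nm.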
# AMA1-RON2 inh – disrupts binding of P. falciparum AMA1 to RON2; AlphaScreen AMA1-biotinylated RON2 peptide binding; Potency, µM (series often up to 58.2 µM), without a hit: at the highest dose activity change, negative = inhibition, most hits filed as inhibitors; AID 720542; hit rate 0.2% among 360,000;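 further: 0% = vehicle wells and -100% = peptide control; nearly all actives have a fitted effect of over 45% in size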
#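 AMA1 (3D7) with his tag at 25 nM final met compounds first, then biotinylated RON2 peptide at 25 nM; detection used donor plus acceptor beads, 10 µg/mL apiece, read by AlphaScreen after 30 min at room temperature.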
# Giardia FBPA inh-1 – Giardia lamblia aldolase inhibition; purified Giardia FBPA; AID 2451; A8B2U2; hit rate 0.71% among 290,000; Potency, µM (doses to about 59.6 µM), for the others: at the top dose activity, negative = inhibition, most hits filed as inhibitors; further: nearly all actives have a fitted effect of over 55% in size
# Target sequence (A8B2U2 whole entry, looked up): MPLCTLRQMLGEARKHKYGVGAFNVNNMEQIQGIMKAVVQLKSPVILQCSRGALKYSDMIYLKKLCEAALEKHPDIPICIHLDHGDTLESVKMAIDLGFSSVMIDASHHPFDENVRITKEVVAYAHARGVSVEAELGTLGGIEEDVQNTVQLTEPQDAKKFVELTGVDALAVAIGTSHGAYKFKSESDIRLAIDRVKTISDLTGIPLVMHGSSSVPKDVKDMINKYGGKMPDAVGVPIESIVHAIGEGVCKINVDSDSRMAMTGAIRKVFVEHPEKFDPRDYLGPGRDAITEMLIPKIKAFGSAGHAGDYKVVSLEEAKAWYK
#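 Giardia FBPA (40 nM reagent) was preincubated 10 min at RT with compound (up to 57.5 uM final), then substrate plus GAPDH/TPI/NAD/arsenate coupling system with diaphorase/resazurin was added; resorufin fluorescence (525/598 nm) was read after 20 min.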
# Giardia growth – blocks growth of Giardia lamblia trophozoites. shares compounds with Giardia FBPA inh-1. Giardia lamblia trophozoite growth inhibition. Potency, µM (top dose mostly 57.5 µM), for the others: at the highest dose activity change, negative = inhibition, actives largely listed as inhibitors. hit rate 5% among 1,500;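 further: trophozoites exposed to compound for 48 h at 37 °C; nearly all actives have a fitted effect of over 70% in size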
# Mammal cell tox – mammalian cytotoxicity of Giardia aldolase inhibitor hits. shares compounds with Giardia FBPA inh-1. hit rate 4% among 1,500. mammalian cell viability counter-screen, qHTS. Potency, µM (series often up to 57.5 µM), for inactives: top-dose viability change, negative = toxicity, hits mostly inhibitors. AID 2786;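 further: Chinese hamster ovary cells used as mammalian cytotoxicity surrogate; viability measured as cellular ATP by luminescence; compound exposure lasted 48 h before reading; nearly all actives have a fitted effect of over 60% in size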
# Giardia FBPA inh-2 – confirmation of Giardia fructose-bisphosphate aldolase inhibitors; purified Giardia aldolase enzyme activity, qHTS; Potency, µM (titrated, usually from 57.5 µM), without a hit: at the highest dose activity change, negative = inhibition, actives largely listed as inhibitors; hit rate 5% among 1,500; shares compounds with Giardia FBPA inh-1; AID 2787; further: nearly all actives have a fitted effect of over 45% in size
# Rabbit FBPA inh – rabbit FBP aldolase inhibition by Giardia aldolase hits; Rabbit muscle FBPA enzyme inhibition, selectivity counter-screen; Potency, µM (doses to about 57.5 µM), for the others: top-dose activity, negative = inhibition, usual class: inhibitors; shares compounds with Giardia FBPA inh-1; hit rate 4% among 1,500; AID 2794; further: nearly all actives have a fitted effect of over 60% in size
# Target sequence (P00883 whole entry, looked up): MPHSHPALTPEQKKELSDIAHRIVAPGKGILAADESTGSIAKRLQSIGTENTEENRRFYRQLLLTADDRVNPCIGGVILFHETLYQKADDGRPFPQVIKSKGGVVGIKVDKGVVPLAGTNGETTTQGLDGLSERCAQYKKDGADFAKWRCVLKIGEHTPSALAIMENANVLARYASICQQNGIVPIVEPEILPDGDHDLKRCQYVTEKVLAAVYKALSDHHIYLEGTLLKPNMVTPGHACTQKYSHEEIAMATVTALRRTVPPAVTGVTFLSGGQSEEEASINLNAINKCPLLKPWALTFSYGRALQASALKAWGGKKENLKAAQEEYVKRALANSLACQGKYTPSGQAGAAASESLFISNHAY
# GAPDH counter – GAPDH inhibition flagged for Giardia aldolase hits. Potency, µM (highest dose often 57.5 µM), without a hit: at the top dose activity change, negative = inhibition, most hits filed as inhibitors. shares compounds with Giardia FBPA inh-1. AID 2795. GAPDH coupling enzyme counterscreen, biochemical, qHTS. hit rate 6% among 1,500; further: nearly all actives have a fitted effect of over 55% in size
# * marks the source's active call; other numbers are inactive results; ? = inconclusive; nt = no result given; [ ] = dose if it differs, or a comment. Only some compounds are listed: those with a hit (about 1.1% of all), similar ones and a draw of the others. The call rests on the fitted dose curve; in most records, active means well fitted curve in the direction sought with a large enough effect; inconclusive means small, poorly fitted or top-dose-only effect, or another doubt; inactive means no such curve, though single readings can be large; an effect the other way counts as inactive or inconclusive. Unless noted, on the % scale 0 is the no-effect control and ±100 the full control effect; potency means the concentration at half of the fitted maximal effect.
SMILES,AmpC inh no detg,AmpC inh detg,AMA1-RON2 inh,Giardia FBPA inh-1,Giardia growth,Mammal cell tox,Giardia FBPA inh-2,Rabbit FBPA inh,GAPDH counter
O=C(N/N=C\c1ccccn1)c1ccccc1O,-32%,-7%,64%,16µM*,-23%,?,-4%,-4%,-7%
O=[N+]([O-])c1ccccc1/C=C/CN1CCN(Cc2ccc3c(c2)OCO3)CC1,19%,-16%,-20%,11µM*,-8%[10.4 µM],7%,-7%,0%,9%
COC(=O)c1c(-c2ccc(OC)c(OC)c2)csc1N,78%,9%,32%,18µM*,-30%,-13%,?,-13%,-12%
CCCNC(=O)COC(=O)c1ccccc1C(=O)c1ccc(Cl)c([N+](=O)[O-])c1,9%,?,13%,-4%,nt,nt,nt,nt,nt
CCc1ccc(NC(=S)Nn2cnnc2)cc1,-30%,5%,18%,-25%,nt,nt,nt,nt,nt
CC(/C=N/NC(=O)c1ccccn1)=C\c1ccco1,-9%,11%,14%,20µM*,?,25µM*,?,-25%,?
COc1cc(NC(=O)CCc2c(C)nn(-c3ccc4nnc(C)n4n3)c2C)cc(OC)c1OC,nt,2%,nt,nt,nt,nt,nt,nt,nt
O=C(CSc1nnnn1C1CC1)Nc1ccc(S(=O)(=O)N2CCOCC2)cc1,-34%,1%,-8%,nt,nt,nt,nt,nt,nt
Cc1cccc(C(=O)NCC(c2cccs2)S(=O)(=O)c2cccs2)c1 (centres undefined),nt,3%,nt,nt,nt,nt,nt,nt,nt
Cc1ccc(-n2c(SCc3ccccc3F)nc3[nH]ncc3c2=O)cc1Cl,nt,12%,nt,nt,nt,nt,nt,nt,nt
N#Cc1cccc(N=c2ssnc2Cl)c1,-16%,-13%,-11%,20µM*,?,2%,-11%,?,13%
Cc1ccc(C(=O)NNC(=S)NC(=O)c2ccccc2)cc1,nt,nt,40%,nt,nt,nt,nt,nt,nt
Cc1ccc(S(=O)(=O)Nc2cc(C)cn(Cc3ccccc3)c2=O)cc1,-43%,-7%,29%,13µM*,?,-13%,?,?,32µM*
O/N=C/c1ccc2ccccc2n1,-10%,-9%,20%,0%,nt,nt,nt,nt,nt
O=C(CSc1nc2sccc2c(=O)[nH]1)N1CCN(c2ccccc2)CC1,-11%,-13%,-3%,-25%,nt,nt,nt,nt,nt
O=C1C(Cl)=C(NC(=O)c2ccccc2)C(=O)C(Cl)=C1NC(=O)c1ccccc1,-53%,?,-9%,5.6µM*,-12%,?,0.79µM*,3.5µM*,1.4µM*
CCOC(=O)c1cnc(-c2ccc(C(F)(F)F)cn2)[nH]c1=O,-20%,5%,10%,5µM*,?,-7%,-6%,-9%,-10%
C=CCNC(=S)N/N=C1\CCS(=O)(=O)c2ccccc21,-8%,-4%,57%,7.1µM*,-19%,12%,12%,8%,5%
COc1cc(S(=O)(=O)NCCN2CCOCC2)ccc1-n1cnnn1,-37%,-4%,-3%,18µM*,4%[10.4 µM],3%,-1%,13%,5%
Cc1ccc(S(=O)(=O)Nc2cc(C)cn(Cc3ccc(F)cc3)c2=O)cc1,-38%,-2%,9%,16µM*,14%[10.4 µM],-9%,?,?,25µM*
CCc1ccc(CN2CCN(C(=O)c3ccco3)CC2)cc1,-7%,?,?,28µM*,10%,11%,9%,1%,11%
Cc1cccc(N2CCN(c3ncnc4c3nc3n4CCCCC3)CC2C)c1 (centres undefined),nt,-2%,nt,nt,nt,nt,nt,nt,nt
Cn1ncc(N=Cc2ccccc2)c1C(N)=O,-19%,-2%,7%,-25%,nt,nt,nt,nt,nt
S=c1[nH]c(-c2ccccc2)cn1/N=C/c1ccccc1Br,-44%,0%,21%,2%,nt,nt,nt,nt,nt
Cc1c(N=Nc2ccc(O)cc2)c(=O)n(-c2ccccc2)n1C,-28%,10%,18%,0%,nt,nt,nt,nt,nt
SMILES,AmpC inh no detg,AmpC inh detg,AMA1-RON2 inh,Giardia FBPA inh-1,Giardia growth,Mammal cell tox,Giardia FBPA inh-2,Rabbit FBPA inh,GAPDH counter
CC1CN(C(=S)NC(=O)c2ccc([N+](=O)[O-])cc2)CC(C)O1 (centres undefined),-21%,?,16%,20µM*,5µM*,10%,1%,14%,3%
Cc1ccc2oc(C(=O)N(Cc3sccc3C)C3CCS(=O)(=O)C3)c(C)c2c1 (centres undefined),nt,-3%,nt,nt,nt,nt,nt,nt,nt
Cc1nc(SCC(=O)c2ccc(F)cc2)n[nH]1,-14%,?,7%,28µM*,16%[10.4 µM],14%,6%,-4%,8%
CC1CN(CCOCCOc2ccccc2-c2ccccc2)CC(C)O1 (centres undefined),109%,-10%,14µM*,11µM*,-8%[10.4 µM],-1%,1%,1%,10%
CC(=O)c1cccc(NC(=S)N2CCc3ccccc32)c1,-35%,13%,53%,25µM*,27%,0%,4%,1%,16%
Cc1ccc(CSC(Nc2ccc(F)cc2)=C(C#N)C#N)cc1,-43%,1%,-7%,-11%,nt,nt,nt,nt,nt
COc1cccc(COCC(O)Cn2cnc3cc(C)c(C)cc32)c1 (centres undefined),25%,-2%,3%,20µM*,0%[10.4 µM],10%,-3%,-8%,-8%
CCN1CCC2(CC1)N=C(c1ccc(F)cc1)C(=S)N2,-17%,4%,0%,13µM*,-18%,0%,-1%,4%,7%
Cn1c2cc(Br)sc2c2cnn(Cc3ccc(F)cc3F)c(=O)c21,-8%,?,nt,nt,nt,nt,nt,nt,nt
COc1ccc(-c2nn(CCC(=O)O)cc2/C=N/NC(N)=S)cc1,-14%,9%,87%,16µM*,3%[10.4 µM],18%,1%,2%,11%
CCCNC(=O)C1(C)CCCN(C(=O)COc2ccc(C(C)(C)C)cc2)C1 (centres undefined),nt,nt,37%,nt,nt,nt,nt,nt,nt
N[C@@H](CSS(=O)(=O)O)C(=O)O,nt,nt,nt,?,-11%[38.3 µM],9%,22µM*,14µM*,22µM*
CC1CC(C)CN(C(=O)C(C)N(C)CC(=O)Nc2ccc(Cl)cc2)C1 (centres undefined),90%,?,?,20µM*,-5%,-12%,-2%,5%,6%
